This is part of a sample that, as a whole, favours compounds with a hit. Of some 79,000 tested, about 15% had one in any assay. Unmarked numbers belong to inactive results. Activity calls are given as the source filed them. No stated cut-off is given here; in the data, active means growth inhibition above about 70%; inactive means the rest.

Among the data in PubChem BioAssay (NCI) are growth inhibition values, retold here.

A short description of experiment [1]: NCI Yeast Anticancer Drug Screen. Data for the rad50 strain (AID 155).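 Further: 0% = growth of vehicle-only cultures of the same strain.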 The settings on record: S. cerevisiae rad50 strain growth inhibition, hits give high values. An outline of the steps:
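A DNA repair-deficient yeast mutant serves as the test organism; compound-induced growth inhibition is calculated against vehicle-treated cells.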

Experiment [2] in a line: NCI Yeast Anticancer Drug Screen. Data for the mec2-1 strain (AID 157). The settings on record: S. cerevisiae mec2-1 strain, hits give high values. The gist of the method:
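Compounds were applied to mec2-1 yeast cells. Their growth was then compared with that of vehicle-treated cultures to give growth inhibition.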

Experiment [3] is described as follows: NCI Yeast Anticancer Drug Screen. Data for the sgs1 mgt1 strain (AID 161).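 Further: 0% = growth of cultures given vehicle only.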 The settings on record: S. cerevisiae sgs1 mgt1 strain, hits give high values. The gist of the method: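 This yeast growth screen uses a strain with defined DNA-repair lesions; compound-treated growth is compared with vehicle-treated growth.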
Experiment [4] can be described thus: NCI Yeast Anticancer Drug Screen. Data for the cln2 rad14 strain (AID 165).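 Further: 0% = growth equal to vehicle treated cultures.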 As to conditions: S. cerevisiae cln2 rad14 strain, hits give high values. The gist of the method: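 Strain: cln2 rad14 yeast, altered in cell cycle control and DNA damage repair. Read-out: growth inhibition vs vehicle.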
Experiment [5] can be described thus: NCI Yeast Anticancer Drug Screen. Data for the bub3 strain (AID 167). As to conditions: S. cerevisiae bub3 mutant strain, hits give high values. An outline of the steps:
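Inhibition values come from growth of compound-treated mutant yeast normalised to vehicle-treated controls.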

The nature of experiment [6]: NCI Yeast Anticancer Drug Screen. Data for the mlh1 rad18 strain (AID 175). As to conditions: S. cerevisiae mlh1 rad18 strain growth inhibition, hits give high values. An outline of the steps:
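A repair-deficient yeast strain is exposed to test compound, and growth is scored relative to vehicle-treated controls.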

Setting [7] is: at 5.0 µM (retest, dose inferred, filed as 0.5).
Where [8] appears, read: at 50.0 µM (retest, dose inferred, filed as 5.0).

For the compound `CC(=O)OCC1OC(OC2C=C(O[Si](C)(C)C)C[C@H]3C(=O)C=CC(=O)[C@@H]23)C(OC(C)=O)C(OC(C)=O)C1OC(C)=O` (stereo not given in full), the growth inhibition in experiment [1] (setting [7]) is 6%; in experiment [1] (setting [8]) it was 96% (active); in experiment [1] (at 50.0 µM), 58.6%; in experiment [2] (setting [7]), 1%; in experiment [2] (setting [8]), 98% (active); in experiment [2] (at 50.0 µM) it was 59.2%. The growth inhibition in experiment [3] (setting [7]) was 2%; in experiment [3] (setting [8]), 98% (active); in experiment [3] (at 50.0 µM), 31.4%; in experiment [4] (setting [7]), 2%; in experiment [4] (setting [8]), 88% (active); in experiment [4] (at 50.0 µM), 4.5%. The growth inhibition was 3% in experiment [5] (setting [7]); 93% (active) in experiment [5] (setting [8]); 15.1% in experiment [5] (at 50.0 µM); 3% in experiment [6] (setting [7]); 97% (active) in experiment [6] (setting [8]); 54.6% in experiment [6] (at 50.0 µM).

As to `Nc1ccc2oc(=O)c3ccccc3c2c1`, the growth inhibition is 18% in experiment [1] (setting [7]); 94% (active) in experiment [1] (setting [8]); 85.3% (active) in experiment [1] (at 50.0 µM); 7% in experiment [2] (setting [7]); 69% in experiment [2] (setting [8]); 36.6% in experiment [2] (at 50.0 µM). Moreover, the growth inhibition in experiment [3] (setting [7]) was 10%; in experiment [3] (setting [8]), 85% (active); in experiment [3] (at 50.0 µM), 48%; in experiment [4] (setting [7]) it was 8%; in experiment [4] (setting [8]), 30%; in experiment [4] (at 50.0 µM) it was 6.8%. Further, the growth inhibition in experiment [5] (setting [7]) is -3%; in experiment [5] (setting [8]), 74% (active); in experiment [5] (at 50.0 µM), 33.1%; in experiment [6] (setting [7]) it was 22%; in experiment [6] (setting [8]) it was 94% (active); in experiment [6] (at 50.0 µM), 86.8% (active).

As for `COc1ccc(C2C3=C(CCCC3=O)Oc3cc4c(cc32)OCO4)c(OC)c1` (stereo not given), the growth inhibition in experiment [1] (setting [7]) is 17%; in experiment [1] (setting [8]), 92% (active); in experiment [1] (at 50.0 µM) it was 3.95%; in experiment [2] (setting [7]) it was -3%; in experiment [2] (setting [8]), 90% (active); in experiment [2] (at 50.0 µM) it was 18.8%. Moreover, the growth inhibition in experiment [3] (setting [7]) is 6%; in experiment [3] (setting [8]) it was 92% (active); in experiment [3] (at 50.0 µM), -11.7%; in experiment [4] (setting [7]), 6%; in experiment [4] (setting [8]), 88% (active); in experiment [4] (at 50.0 µM), -6.1%. For the same compound, the growth inhibition in experiment [5] (setting [7]) was 8%; in experiment [5] (setting [8]), 94% (active); in experiment [5] (at 50.0 µM) it was 1.05%; in experiment [6] (setting [7]) it was 4%; in experiment [6] (setting [8]), 92% (active); in experiment [6] (at 50.0 µM), 8.95%.

For `COc1ccc(CNc2nc3cc(C(F)(F)F)ccc3nc2C)cc1OC`, the growth inhibition in experiment [1] (setting [7]) was -9%; in experiment [1] (setting [8]), 22%; in experiment [1] (at 50.0 µM), 87.8% (active); in experiment [2] (setting [7]) it was -34%; in experiment [2] (setting [8]) it was 39%; in experiment [2] (at 50.0 µM) it was 91.3% (active). The growth inhibition in experiment [3] (setting [7]) was 6%; in experiment [3] (setting [8]), 38%; in experiment [3] (at 50.0 µM), 91.4% (active); in experiment [4] (setting [7]), 11%; in experiment [4] (setting [8]), 74% (active); in experiment [4] (at 50.0 µM) it was 92.7% (active). For the same compound, the growth inhibition in experiment [5] (setting [7]) was -30%; in experiment [5] (setting [8]), 18%; in experiment [5] (at 50.0 µM) it was 89.7% (active); in experiment [6] (setting [7]) it was -19%; in experiment [6] (setting [8]) it was 18%; in experiment [6] (at 50.0 µM) it was 89.2% (active).

`NC(N)=N/N=C(\c1ccc(F)cc1)c1ccc(C(F)(F)F)cc1`: the growth inhibition in experiment [1] (setting [7]) is 5%; in experiment [1] (setting [8]) it was 99% (active); in experiment [1] (at 50.0 µM), 72.6% (active); in experiment [2] (setting [7]) it was -3%; in experiment [2] (setting [8]) it was 96% (active); in experiment [2] (at 50.0 µM), 30.2%. For the same compound, the growth inhibition in experiment [3] (setting [7]) was -2%; in experiment [3] (setting [8]), 99% (active); in experiment [3] (at 50.0 µM) it was 80.5% (active); in experiment [4] (setting [7]) it was -4%; in experiment [4] (setting [8]), 93% (active); in experiment [4] (at 50.0 µM), -12.7%. The growth inhibition in experiment [5] (setting [7]) is -1%; in experiment [5] (setting [8]), 99% (active); in experiment [5] (at 50.0 µM), 83.7% (active); in experiment [6] (setting [7]), 0%; in experiment [6] (setting [8]) it was 99% (active); in experiment [6] (at 50.0 µM), 85.8% (active).

On to `O=C(Nc1ccc(Cl)cc1)NS(=O)(=O)c1c(-c2ccccc2)oc2ccccc2c1=O`, for which the growth inhibition in experiment [1] (setting [7]) was 14%; in experiment [1] (setting [8]) it was 99% (active); in experiment [1] (at 50.0 µM), 92.3% (active); in experiment [2] (setting [7]), 6%; in experiment [2] (setting [8]), 98% (active); in experiment [2] (at 50.0 µM), 96.3% (active). For the same compound, the growth inhibition in experiment [3] (setting [7]) is 7%; in experiment [3] (setting [8]) it was 99% (active); in experiment [3] (at 50.0 µM), 95.5% (active); in experiment [4] (setting [7]), 15%; in experiment [4] (setting [8]), 98% (active); in experiment [4] (at 50.0 µM), 93.3% (active). Also, the growth inhibition is 0% in experiment [5] (setting [7]); 97% (active) in experiment [5] (setting [8]); 95.3% (active) in experiment [5] (at 50.0 µM); 15% in experiment [6] (setting [7]); 98% (active) in experiment [6] (setting [8]); 95.3% (active) in experiment [6] (at 50.0 µM).

As for `CSC(SC)C(SC)SC`, the growth inhibition in experiment [1] (setting [7]) is 1%; in experiment [1] (setting [8]), 98% (active); in experiment [1] (at 50.0 µM), 1.65%; in experiment [2] (setting [7]), 1%; in experiment [2] (setting [8]) it was 99% (active); in experiment [2] (at 50.0 µM) it was -5.4%. In addition, the growth inhibition is -4% in experiment [3] (setting [7]); 99% (active) in experiment [3] (setting [8]); 0.65% in experiment [3] (at 50.0 µM); 6% in experiment [4] (setting [7]); 99% (active) in experiment [4] (setting [8]); 16.6% in experiment [4] (at 50.0 µM). Also, the growth inhibition in experiment [5] (setting [7]) is 0%; in experiment [5] (setting [8]) it was 99% (active); in experiment [5] (at 50.0 µM), -2.35%; in experiment [6] (setting [7]), -1%; in experiment [6] (setting [8]), 99% (active); in experiment [6] (at 50.0 µM), -1.15%.

With `NCCOB1c2ccccc2Cc2ccccc21`, the growth inhibition was 2% in experiment [1] (setting [7]); 98% (active) in experiment [1] (setting [8]); 45.6% in experiment [1] (at 50.0 µM); 6% in experiment [2] (setting [7]); 99% (active) in experiment [2] (setting [8]); 98.7% (active) in experiment [2] (at 50.0 µM). The growth inhibition in experiment [3] (setting [7]) was -3%; in experiment [3] (setting [8]), 99% (active); in experiment [3] (at 50.0 µM), -3.8%; in experiment [4] (setting [7]), -2%; in experiment [4] (setting [8]), 99% (active); in experiment [4] (at 50.0 µM), 99% (active). Further, the growth inhibition in experiment [5] (setting [7]) was 1%; in experiment [5] (setting [8]) it was 98% (active); in experiment [5] (at 50.0 µM) it was 99.1% (active); in experiment [6] (setting [7]) it was 0%; in experiment [6] (setting [8]), 99% (active); in experiment [6] (at 50.0 µM) it was 99% (active).

On to `Ic1[nH]c(I)c(I)c1I`, for which the growth inhibition is 13% in experiment [1] (setting [7]); 97% (active) in experiment [1] (setting [8]); 95.2% (active) in experiment [1] (at 50.0 µM); 16% in experiment [2] (setting [7]); 98% (active) in experiment [2] (setting [8]); 95% (active) in experiment [2] (at 50.0 µM). The growth inhibition is 10% in experiment [3] (setting [7]); 95% (active) in experiment [3] (setting [8]); 97% (active) in experiment [3] (at 50.0 µM); -2% in experiment [4] (setting [7]); 96% (active) in experiment [4] (setting [8]); 94.3% (active) in experiment [4] (at 50.0 µM). Also, the growth inhibition in experiment [5] (setting [7]) is 14%; in experiment [5] (setting [8]), 98% (active); in experiment [5] (at 50.0 µM), 96.7% (active); in experiment [6] (setting [7]), 11%; in experiment [6] (setting [8]) it was 95% (active); in experiment [6] (at 50.0 µM) it was 92.7% (active).

Take `CCCCCCCCCCCC(=O)NCCc1ccc(O)c(O)c1`: the growth inhibition in experiment [1] (setting [7]) is 4%; in experiment [1] (setting [8]), 94% (active); in experiment [1] (at 50.0 µM), 97.2% (active); in experiment [2] (setting [7]), 5%; in experiment [2] (setting [8]) it was 96% (active); in experiment [2] (at 50.0 µM) it was 98.5% (active). The growth inhibition was 4% in experiment [3] (setting [7]); 95% (active) in experiment [3] (setting [8]); 97.5% (active) in experiment [3] (at 50.0 µM); -3% in experiment [4] (setting [7]); 55% in experiment [4] (setting [8]); 94.2% (active) in experiment [4] (at 50.0 µM). For the same compound, the growth inhibition was -7% in experiment [5] (setting [7]); 91% (active) in experiment [5] (setting [8]); 95.8% (active) in experiment [5] (at 50.0 µM); 1% in experiment [6] (setting [7]); 96% (active) in experiment [6] (setting [8]); 98% (active) in experiment [6] (at 50.0 µM).
